Measurements as given in PMC5540273 (PLoS ONE, 2017).

How the values were obtained:
Conditions in all cases: concentration: 1 μM, replicates: in singlicate; n = 1
WNK1 = system: WNK1
WNK2 = system: WNK2
WNK3 = system: WNK3
WNK4 = system: WNK4
YANK1 = system: T1, YANK1
T1 construct: gene STK32A

YANK2 = system: T2, YANK2
T2 construct: gene STK32B

YANK3 = system: T3, YANK3
T3 construct: gene STK32C

YES = system: T4, YES
T4 construct: gene YES1

YSK1 = system: T5, YSK1
T5 construct: gene STK25

YSK4 = system: T6, YSK4
T6 construct: gene MAP3K19
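Note: KINOMEscan kinase panel screen.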

SMILES | %Inh (WNK1) | %Inh (WNK2) | %Inh (WNK3) | %Inh (WNK4) | %Inh (YANK1) | %Inh (YANK2) | %Inh (YANK3) | %Inh (YES) | %Inh (YSK1) | %Inh (YSK4)
O=C(Nc1n[nH]c2nc(-c3ccccc3)ccc12)C1CC1 [SB-708999] | 15% | 37% | 36% | 60% | 0% | 0% | 28% | 1% | 0% | 93.9%
CC(C)c1nc(-c2cccc(NS(=O)(=O)c3c(F)cccc3F)c2)c(-c2ccnc(Nc3ccc(N4CCOCC4)nc3)n2)s1.Cl [GSK1723980] | 3% | 0% | 5% | 4% | 15% | 9% | 19% | 99.7% | 1% | 91.8%
CCNC(=O)/C=C/c1n[nH]c2cc(Sc3ccccc3C(=O)NC)ccc12 | 0% | 5% | 0% | 10% | 17% | 0% | 0% | 20% | 0% | 86%
COC(=O)Nc1nc2ccc(Oc3ccc(NC(=O)Nc4cc(C(F)(F)F)ccc4F)cc3)cc2[nH]1.Cl [GW654607] | 25% | 27% | 26% | 15% | 21% | 0% | 100% | 48% | 25% | 97.2%
Fc1cc(Cl)ccc1Nc1ccnc2cc(-c3ccc(CN4CCOCC4)o3)ccc12 [GW560109] | 10% | 4% | 1% | 8% | 8% | 21% | 24% | 84% | 0% | 71%
O=C(Nc1n[nH]c2nc(-c3ccccc3O)ccc12)C1CC1 [SB-711880] | 0% | 30% | 0% | 0% | 0% | 0% | 0% | 0% | 0% | 70%
Cc1cccc(Nc2nc(NCCN)ncc2C(N)=O)c1 [GSK1292139] | 7% | 0% | 31% | 15% | 9% | 0% | 0% | 6% | 31% | 88%
COc1cc(Nc2ccnc3cc(-c4ccncc4)ccc23)cc(OC)c1OC.Cl [GW494610] | 22% | 4% | 16% | 19% | 2% | 32% | 9% | 76% | 0% | 98.5%
O=C1NC(=O)C(c2ccccc2Cl)=C1Nc1cccc(Cl)c1 [SB-342409] | 14% | 8% | 0% | 1% | 0% | 0% | 100% | 17% | 15% | 40%
Cc1cc(-c2c(-c3ccc(F)cc3)ncn2CCCN2CCOCC2)nc(N)n1 [SB-222517] | 0% | 0% | 0% | 0% | 0% | 13% | 16% | 0% | 20% | 11%
COc1cccc(C2=C(Nc3cccc(O)c3)C(=O)NC2=O)c1 [SB-390771] | 13% | 25% | 7% | 35% | 0% | 0% | 2% | 15% | 16% | 43%
COc1cccc(CC(=O)N2CCc3cc(-c4cn(C)c5ncnc(N)c45)ccc32)c1 [GSK2608899] | 21% | 52% | 54% | 12% | 13% | 0% | 8% | 16% | 17% | 96.9%
Nc1ncnc2scc(-c3ccc(NC(=O)Cc4cc(F)ccc4F)cc3)c12.O=C(O)C(F)(F)F [SB-731254-M] | 0% | 0% | 0% | 25% | 89% | 90.1% | 28% | 29% | 0% | 97.8%
CC(C)NCC(Cc1ccccc1)NC(=O)c1cc(Br)c(-c2ccnc3[nH]ccc23)s1.Cl.Cl (stereo not drawn) [GSK1383281] | 0% | 0% | 0% | 18% | 21% | 0% | 0% | 0% | 40% | 83%
CCNc1nccc(-c2c(-c3ccc(F)cc3)ncn2C2CCN(C)CC2)n1 | 0% | 0% | 0% | 0% | 0% | 0% | 0% | 3% | 5% | 0%
Cn1cc(-c2ccc3c(c2)CCN3C(=O)Cc2cc(F)cc(C(F)(F)F)c2)c2c(N)ncnc21 [GSK2635225] | 8% | 10% | 30% | 13% | 19% | 0% | 0% | 13% | 22% | 88%
Cc1ccc(NC(=O)c2ccnc(N3CCCCC3)c2)cc1-c1ccc(C(=O)NCC2CC2)cc1 [GW775610] | 0% | 9% | 0% | 0% | 0% | 10% | 0% | 0% | 0% | 0%
CN(c1ccc(NC(=O)Nc2cccc(Cl)c2)cc1)c1ccnc(N)n1.Cl [GW830707] | 28% | 12% | 38% | 5% | 0% | 16% | 29% | 0% | 0% | 67%
CS(=O)(=O)c1cccc(CNc2nc(Nc3ccc4c(c3)CCC(=O)N4)ncc2C(F)(F)F)c1 | 0% | 0% | 0% | 0% | 0% | 0% | 0% | 0% | 0% | 99%
CC(C)(C)c1ccc(C(=O)Nc2cn3cc(-n4ccnc4)ccc3n2)cc1 | 0% | 3% | 0% | 0% | 0% | 0% | 0% | 0% | 0% | 79%
Cl.O=C(Nc1ccc(Oc2ccc3[nH]c(NC(=O)c4ccco4)nc3c2)cc1)Nc1cc(C(F)(F)F)ccc1F [GW683134] | 2% | 0% | 14% | 9% | 2% | 0% | 14% | 61% | 0% | 92.9%
N#Cc1cnc2cc(-c3cnc(CNCCN4CCOCC4)s3)ccc2c1Nc1ccc(Oc2ccccc2)cc1 [GW664114] | 74% | 95.9% | 94.2% | 89% | 0% | 0% | 0% | 97.1% | 19% | 97%
COC(=O)Nc1nc2cc(Oc3ccc(NC(=O)Nc4cccc(SC)c4)cc3)ccc2[nH]1.Cl [GW697999] | 0% | 3% | 29% | 27% | 14% | 0% | 0% | 29% | 3% | 85%
Fc1cc(Cl)ccc1Nc1ccnc2cc(-c3ccc(CN4CCSCC4)o3)ccc12 [GW560106] | 1% | 0% | 35% | 14% | 7% | 24% | 1% | 79% | 19% | 66%
Cc1nn2c(=O)cc(N3CCO[C@H](C)C3)nc2n1Cc1cccc(Cl)c1Cl [GSK2373693] | 4% | 18% | 5% | 0% | 2% | 0% | 14% | 14% | 0% | 56%
COc1cc(Nc2nccc(N3CCC(NC(=O)Nc4ccc5c(c4)OCO5)C3)n2)cc(OC)c1OC (stereo not drawn) [GSK1379766] | 11% | 11% | 46% | 5% | 0% | 0% | 6% | 7% | 0% | 45%
CC(C)c1nc(-c2ccc(F)c(NS(=O)(=O)c3c(F)cccc3F)c2)c(-c2ccnc(Nc3ccc(N4CCOCC4)nc3)n2)s1 [GSK1804250] | 7% | 0% | 0% | 31% | 42% | 71% | 15% | 99.2% | 32% | 40%
CNc1nccc(-c2ccc3c(N)n[nH]c3c2)n1 [GSK2206003] | 1% | 0% | 4% | 2% | 62% | 53% | 20% | 24% | 20% | 76%
CSc1ccc(NC2=C(c3ccc(Cl)cc3)C(=O)NC2=O)cc1 [SB-317658] | 20% | 24% | 4% | 0% | 0% | 2% | 33% | 0% | 0% | 21%
O=C(Nc1n[nH]c2nc(-c3cccc(O)c3)ccc12)C1CC1 [SB-711805] | 28% | 26% | 0% | 63% | 4% | 0% | 0% | 0% | 0% | 90.9%
